Test results as given in PubChem BioAssay (Tox21).
Inconclusive results are not listed. The source made the active and inactive calls. Unless noted, the call rests on the fitted dose curve; in most records, active means well fitted curve in the direction sought with a large enough effect in the repeat runs; inconclusive means weak or mixed curves; inactive means no such curve, though single readings can be large; an effect the other way counts as inactive or inconclusive.

What was measured:
[1] = qHTS assay to identify small molecule antagonists of the estrogen receptor alpha (ER-alpha) signaling pathway using the BG1 cell line in the presence of 0.1 nM 17-beta-estradiol - cell viability counter screen (AID 1259241); further: nearly all actives have a fitted effect of over 40% in size
Method in brief: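 VM7Luc4E2 cells (endogenous full-length ER-alpha, 4xERE-luciferase), cultured 5 days in charcoal-stripped serum, exposed to compounds with 0.1 nM 17beta-estradiol (final) for 22 hr at 37C. Viability read in same wells as live-cell protease fluorescence after 30 min.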

[2] = qHTS assay to identify small molecule antagonists of the androgen receptor (AR) signaling pathway using the MDA cell line in the presence of 0.5 nM R1881 - cell viability counter screen (AID 1259242); further: nearly all actives have a fitted effect of over 45% in size
Method in brief: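 Live-cell protease activity was measured by CellTiter-Fluor fluorescence after 30 min. Before that, MDA-kb2 MMTV-luciferase cells had 16 hr at 37C without CO2, exposed to test compounds and 0.5 nM R1881 final.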

[3] = biological target: Estrogen receptor (Homo sapiens) (UniProt P03372); experiment: qHTS assay to identify small molecule antagonists of the estrogen receptor alpha (ER-alpha) signaling pathway using the BG1 cell line in the presence of 0.1 nM 17-beta-estradiol (AID 1259244); further: nearly all actives have a fitted effect of over 50% in size
Method in brief: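 Luciferase luminescence (ONE-Glo, 30 min at room temperature) was read after 22 hr at 37C exposure to compounds plus 17beta-estradiol at 0.1 nM final. Cells were VM7Luc4E2 with endogenous ER-alpha and an ERE-driven luciferase, pre-cultured 5 days in hormone-depleted medium.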

[4] = qHTS assay to identify small molecule HDAC inhibitors (AID 1259364); further: top concentration of the series differs between compounds; nearly all actives have a fitted effect of over 45% in size
Method in brief: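 Luminescence read after 30 min room-temperature HDAC-Glo incubation measures cellular class I/II HDAC activity. Compounds were applied for 2 hr at 37 C to HCT-116 wild-type cells seeded the day before.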

[5] = qHTS assay to identify small molecule HDAC inhibitors - cell viability counter screen (AID 1259365); further: series mostly up to about 92 µM; nearly all actives have a fitted effect of over 50% in size
Method in brief: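 Wild-type HCT-116 cells, 1,500/well, cultured overnight, then compound-treated 2 h at 37 C. Viability measured as ATP luminescence with CellTiter-Glo after 30 min at room temperature.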

[6] = qHTS assay to identify small molecule agonists of the sonic hedgehog signaling (Shh) pathway - cell viability counter screen (AID 1259366); further: nearly all actives have a fitted effect of over 50% in size
Method in brief: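 NIH/3T3-derived Gli1-Luc reporter cells, 2,000 per well, received compound after 4 h and were treated about 23 h at 37C. Viability measured in the same wells by CellTiter-Fluor fluorescence after 1 h.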

[7] = qHTS assay to identify small molecule antagonists of the sonic hedgehog signaling (Shh) pathway - cell viability counter screen (AID 1259367); further: nearly all actives have a fitted effect of over 55% in size
Method in brief: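 CellTiter-Fluor signal in conditioned medium-stimulated 3T3 Gli1-Luc cells, 23 hr compound exposure, 37C.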

[8] = qHTS assay to identify small molecule agonists of the sonic hedgehog signaling (Shh) pathway (AID 1259368; calls by dose curve;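 further: NIH/3T3-derived 3T3Gli1-Luc cells carrying a stable Gli1-driven firefly luciferase reporter; series mostly up to about 92 µM; nearly all actives have a fitted effect of over 15% in size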)
Method in brief: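 Luminescence was read after 30 min at room temperature with luciferase reagent. Before that, 3T3Gli1-Luc cells (NIH/3T3 clone, stable Gli1-Luc reporter; 2,000/well) were exposed to compounds for 24 hr at 37C, 5% CO2, compounds being added 4 hr post-plating.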

[9] = qHTS assay to identify small molecule antagonists of the sonic hedgehog signaling (Shh) pathway (AID 1259369; calls by dose curve; further: nearly all actives have a fitted effect of over 45% in size)
Method in brief: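 Antagonist mode: compound added to 3T3 Gli1-Luc cells followed by conditioned-medium stimulation, 24 h at 37 C, 5% CO2. Inhibition taken as loss of Gli1-driven luciferase luminescence.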

[10] = biological target: Estrogen receptor beta (Homo sapiens) (UniProt Q92731); experiment: qHTS assay to identify small molecule agonists of the estrogen receptor beta (ER-beta) signaling pathway (AID 1259377; active means well fitted activation curve with a large enough effect in the signal ratio in the repeat runs, not every such curve was filed as active; the % refers to the signal ratio)
Method in brief: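 ER-beta-UAS-bla HEK293T cells in medium with 2% charcoal-stripped FBS were exposed to compounds for 16 h at 37C. Beta-lactamase reporter activity was read as fluorescence after 2 h with LiveBLAzer B/G FRET substrate at room temperature.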

[11] = biological target: Estrogen receptor beta (Homo sapiens) (UniProt Q92731); experiment: qHTS assay to identify small molecule antagonists of the estrogen receptor beta (ER-beta) signaling pathway (AID 1259378; active means well fitted inhibition curve with a large enough effect in the signal ratio in the repeat runs, not every such curve was filed as active; the % refers to the signal ratio)
Method in brief: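 Antagonist mode: compounds added to beta-lactamase reporter HEK293T ER-beta-UAS cells stimulated with E2 (1nM final), 16 hr at 37C. LiveBLAzer B/G FRET substrate, 2 hours room temperature, fluorescence read-out.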

[12] = qHTS assay to identify small molecule agonists of the androgen receptor (AR) signaling pathway in the presence of an antagonist - cell viability counter screen (AID 1259379);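 further: MDA-kb2 human breast cancer cells carrying an MMTV luciferase reporter; series mostly up to about 92 µM; nearly all actives have a fitted effect of over 25% in size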
Method in brief: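 Cytotoxicity counter-screen run in the same wells as the nilutamide-challenged (3.0 µM final) AR agonist assay in MDA-kb2 cells. Compounds tested at 15 concentrations for 16 h, 37 °C without CO2; CellTiter-Fluor fluorescence read.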

[13] = qHTS assay to identify small molecule agonists of the estrogen receptor beta (ER-beta) signaling pathway - cell viability counter screen (AID 1259380); further: nearly all actives have a fitted effect of over 30% in size
Method in brief: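 Cell viability counter screen: CellTiter-Glo luminescence (30 min, room temperature) measured in the same wells as the beta-lactamase readout, after 16 hr compound exposure at 37C of ER-beta-bla HEK293T cells in 2% charcoal-stripped FBS medium.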

[14] = biological target: Estrogen receptor (Homo sapiens) (UniProt P03372); experiment: qHTS assay to identify small molecule agonists of the estrogen receptor alpha (ER-alpha) signaling pathway in the presence of an antagonist (AID 1259383; calls by dose curve; further: top concentration of the series differs between compounds; nearly all actives have a fitted effect of over 15% in size)
Method in brief: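 Agonist-mode confirmation run in the presence of 10.0nM (final) ICI-182,780 antagonist. The reporter was ERE-driven luciferase in VM7Luc4E2 cells, grown in charcoal-stripped serum. Cells were exposed to 15-concentration compound series for 22hr, then ONE-Glo luminescence was read.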

[15] = qHTS assay to identify small molecule agonists or antagonists of the thyroid stimulating hormone receptor (TSHR) signaling pathway - wild type cell line counter screen (AID 1259384; calls by dose curve)
Method in brief: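 Counter screen in untransfected Hek293: compounds (15-point titration, triplicate) plus phosphodiesterase inhibitor Ro20-1724 added after 18 h plating; 30 min RT. Intracellular cAMP via competitive d2/cryptate immunoassay, 1 h incubation.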

[16] = biological target: Thyrotropin receptor (Homo sapiens) (UniProt P16473); experiment: qHTS assay to identify small molecule antagonists of the thyroid stimulating hormone receptor (TSHR) signaling pathway (AID 1259385; calls by dose curve; further: nearly all actives have a fitted effect of over 20% in size)
Method in brief: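 Antagonist mode: compound-treated TSHR-expressing HEK293 cells were stimulated with 1.5 ng/mL TSH (final) in presence of Ro20-1724 for 30 min at RT. HTRF cAMP detection after 1 h; each compound tested at 15 concentrations, triplicate.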

[17] = qHTS assay to identify small molecule antagonists of the estrogen receptor beta (ER-beta) signaling pathway - cell viability counter screen (AID 1259382);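 further: HEK293T cells carrying ER-beta-UAS-bla reporter stimulated with estradiol; series mostly up to about 92 µM; nearly all actives have a fitted effect of over 55% in size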
Method in brief: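 Cytotoxicity was measured in the same wells by CellTiter-Glo luminescence after 30 min at room temperature. Cells were ER-beta-bla HEK293T in charcoal-stripped serum, given compound together with 1 nM E2 and incubated 16 h at 37C.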

Measured: Potency

Estrogen receptor (Homo sapiens), sequence (P03372 whole entry, looked up): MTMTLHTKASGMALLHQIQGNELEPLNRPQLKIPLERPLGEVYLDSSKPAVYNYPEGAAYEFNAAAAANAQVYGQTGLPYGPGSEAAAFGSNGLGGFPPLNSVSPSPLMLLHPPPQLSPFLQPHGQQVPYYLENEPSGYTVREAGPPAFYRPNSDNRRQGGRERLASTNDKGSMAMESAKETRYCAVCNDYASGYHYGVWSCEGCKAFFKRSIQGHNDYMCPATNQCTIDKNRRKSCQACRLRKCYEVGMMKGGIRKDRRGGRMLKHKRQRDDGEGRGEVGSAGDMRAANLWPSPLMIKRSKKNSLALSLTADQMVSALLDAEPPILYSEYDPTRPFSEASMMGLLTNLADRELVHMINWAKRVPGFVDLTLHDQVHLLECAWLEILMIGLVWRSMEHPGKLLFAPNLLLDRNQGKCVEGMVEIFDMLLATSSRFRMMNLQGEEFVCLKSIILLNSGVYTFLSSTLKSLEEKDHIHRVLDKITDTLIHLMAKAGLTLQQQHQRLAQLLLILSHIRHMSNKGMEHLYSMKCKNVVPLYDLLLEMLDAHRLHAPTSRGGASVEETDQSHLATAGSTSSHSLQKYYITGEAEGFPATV
Estrogen receptor beta (Homo sapiens), sequence (Q92731 whole entry, looked up): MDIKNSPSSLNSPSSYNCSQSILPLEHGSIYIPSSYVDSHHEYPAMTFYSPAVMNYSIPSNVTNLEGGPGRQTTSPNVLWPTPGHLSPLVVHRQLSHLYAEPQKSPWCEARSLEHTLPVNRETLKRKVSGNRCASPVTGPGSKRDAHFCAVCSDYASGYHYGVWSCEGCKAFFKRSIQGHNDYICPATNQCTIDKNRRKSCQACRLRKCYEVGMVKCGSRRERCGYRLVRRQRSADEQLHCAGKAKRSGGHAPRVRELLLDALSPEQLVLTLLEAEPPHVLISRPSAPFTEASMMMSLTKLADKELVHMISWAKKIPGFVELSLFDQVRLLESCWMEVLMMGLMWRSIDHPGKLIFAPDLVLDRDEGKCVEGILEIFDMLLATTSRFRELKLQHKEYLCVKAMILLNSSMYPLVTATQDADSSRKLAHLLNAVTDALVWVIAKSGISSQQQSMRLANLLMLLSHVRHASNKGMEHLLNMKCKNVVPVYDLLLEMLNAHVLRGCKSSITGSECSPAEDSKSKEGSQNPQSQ
Thyrotropin receptor (Homo sapiens), sequence (P16473 whole entry, looked up): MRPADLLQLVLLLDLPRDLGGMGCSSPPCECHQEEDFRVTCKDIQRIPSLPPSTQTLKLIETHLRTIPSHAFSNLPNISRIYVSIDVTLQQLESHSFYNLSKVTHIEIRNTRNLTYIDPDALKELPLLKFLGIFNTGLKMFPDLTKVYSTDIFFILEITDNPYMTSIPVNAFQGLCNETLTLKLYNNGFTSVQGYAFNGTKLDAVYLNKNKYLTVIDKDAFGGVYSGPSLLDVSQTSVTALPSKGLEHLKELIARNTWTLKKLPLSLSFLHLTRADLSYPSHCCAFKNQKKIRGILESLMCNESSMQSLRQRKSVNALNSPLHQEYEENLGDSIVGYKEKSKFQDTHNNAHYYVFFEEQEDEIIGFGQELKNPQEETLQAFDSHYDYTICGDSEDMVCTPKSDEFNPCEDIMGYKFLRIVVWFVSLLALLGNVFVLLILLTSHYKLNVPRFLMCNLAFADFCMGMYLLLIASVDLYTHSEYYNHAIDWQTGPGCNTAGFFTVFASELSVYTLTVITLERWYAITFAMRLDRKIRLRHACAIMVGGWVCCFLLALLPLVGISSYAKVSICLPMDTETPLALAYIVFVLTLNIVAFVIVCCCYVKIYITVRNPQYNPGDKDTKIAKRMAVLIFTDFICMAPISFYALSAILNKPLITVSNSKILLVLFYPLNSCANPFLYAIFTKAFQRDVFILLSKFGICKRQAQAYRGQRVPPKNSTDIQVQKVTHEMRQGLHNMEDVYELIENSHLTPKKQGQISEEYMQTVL

CCC(C)Cl (centres undefined)
not listed: [17]
inactive: all other assays above

CCCCCCCCCCCCN(C)C
not listed: [5]
inactive: all other assays above

NC(=O)CF
not listed: [10] | [11]
inactive: all other assays above

Cc1ccc2c(C)cccc2c1
not listed: [8] | [10] | [11]
inactive: all other assays above

CCNC(=O)NC(=O)/C(C#N)=N/OC
not listed: [10] | [11]
inactive: all other assays above

CCCCCCCCCCCCCCCl
not listed: [8] | [10] | [11]
inactive: all other assays above

CCOc1cccc(C2(N3CCN(c4ccccc4)CC3)CCC(C)CC2)c1 (centres undefined)
not listed: [10] | [11]
inactive: all other assays above

O=C([O-])c1ccccn1.O=C([O-])c1ccccn1.O=C([O-])c1ccccn1.[Cr+3]
not listed: [10] | [15] | [16] | [17]
inactive: all other assays above

C1CCNCC1
not listed: [10]
inactive: all other assays above
